# Measurements as given in PubChem BioAssay (NCI).
# This is part of a sample that, as a whole, favours compounds with a hit. Of some 83,000 tested, about 20% had one in any assay.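 Percent growth is the endpoint: 0 to 100 indicates growth inhibition (40 means 60% inhibition), 0 means no net growth, and negative values indicate cell death.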 Values without a mark were called inactive. Active and inactive are the calls of the source. Rule for the calls: active = growth percent below 10; inactive = the rest.
# System: COLO 205 colon
# Experiment: NCI-60 one-dose screen, 48 h (100 = growth as untreated, 0 = no growth, -100 = all killed)
# Conditions: 10 µM unless noted
row,Structure (SMILES),growth
1,c1csc(C2=NN3C(C2)c2ccccc2OC3c2ccncc2)c1 (stereo not drawn),112%
2,CC1=CC(C)(C)Nc2ccc(Cc3ccc4c(c3)C(C)=CC(C)(C)N4)cc21,125%
3,CCCCn1c(-c2ccc(C(=O)O/N=C(\N)c3ccc4ccccc4c3)cc2)nc(-c2ccccc2)c1-c1ccccc1,90.8%
4,O=C(Nc1ccc(Cl)cc1)c1cc2cc(F)ccc2cc1O,69.5%
5,Cn1cc(-c2nonc2-c2cn(C)c3ccc(F)cc23)c2cc(F)ccc21,62.4%
6,CCN(CC)S(=O)(=O)c1ccc(OC)c(NC(=O)c2[nH]c(C)c3c2CCCCC3=O)c1,35.6%
7,COc1cccc(-c2nc3sccn3c2-c2ccnc(NCCCNS(=O)(=O)c3cccc(F)c3)c2)c1,19%
8,COc1cc(/C=C/c2cc(/C=C/c3ccc(O)c(OC)c3)n(-c3c(C)cccc3C)c(=O)n2)ccc1O,-40.9% (active)
9,COc1cccc(-c2nc(SCC(=O)Nc3ccc(C(=O)/C=C/c4ccc(OC)c(OC)c4)cc3)[nH]c(=O)c2C#N)c1,103%
10,Cc1cc(C)c2nc3nc(C)cc(C)c3c(N)c2c1,16.2%
11,FC(F)(F)c1ccc(-c2cn3nc(-c4c[nH]c5ccc(Br)cc45)sc3n2)cc1,91.8%
12,CC(=O)O[C@H]1[C@@H]2OC(=O)C(CSc3ccccc3)[C@@H]2C[C@H]2O[C@]2(C)CC/C=C(\C)CCC[C@@H]1C (stereo partly drawn),29.7%
13,Cc1cc(C)nc(SC2=C(Nc3ccc(O)cc3)C(=O)N(Cc3ccccc3)C2=O)n1,108% [40 µM]
14,COC(=O)c1ccc(Cn2cnc3c(N)ncnc32)cc1,109%
15,CN(C)[C@@H]1C(=O)C(C(=O)NCc2nc3[nH]cnc(=S)c3[nH]2)=C(O)[C@@]2(O)C(=O)C3=C(O)c4c(O)cccc4[C@@](C)(O)[C@H]3C[C@@H]12,88%
16,CCOC(=O)c1sc2nc(-c3cccc(O)c3)nc(N3CCOCC3)c2c1C,105%
17,OCC(O)c1nc2ccc3[nH]ncc3c2c2c1CCCC2 (stereo not drawn),1.61% (active)
18,CC[C@@H]1O[C@H](O[C@@H](c2cnc[nH]2)[C@H](NC(=O)c2nc([C@H](CC(N)=O)NC[C@@H](N)C(N)=O)nc(N)c2C)C(=O)N[C@H](C)[C@H](O)[C@H](C)C(=O)N[C@@H](C(=O)NCCc2nc(-c3nc(C(=O)NCCCCN=C(N)N)cs3)cs2)[C@@H](C)O)[C@H](O[C@@H]2O[C@H](CO)[C@H](O)[C@H](OC(N)=O)[C@@H]2O)[C@H](C)[C@@H]1C,64.2%

row,Structure (SMILES),growth
1,COc1cc2c(cc1-c1c(C)noc1C)ncc1nc(C3CCC(F)(F)CC3)n([C@H](C)COC(F)F)c12,25.1%
2,O=C1c2c(O)cc(O)cc2-c2c(-c3ccc(O)cc3)oc3cc(O)cc1c23,86.2%
3,CCN1CCN(c2nc(NCCNc3ccnc4cc(Cl)ccc34)c3ccccc3n2)CC1,-60.6% (active)
4,O=S(=O)(Nc1ccc(Br)c(Cl)c1)c1ccc(-c2cnc(C3CC3)o2)cc1,-2.39% (active)
5,Cc1nn(-c2cc(=O)[nH]c3ccc(Cl)cc23)c(N)c1C#N,119%
6,Clc1ccc2c(NCCCCNc3nc(N4CCOCC4)nc4ccccc34)ccnc2c1,-46.9% (active)
7,O=C(O)c1ccc(NC(=O)c2ccc(-c3cccc([N+](=O)[O-])c3)o2)cc1,107%
8,Cc1ccc(NS(=O)(=O)c2ccc(-c3cnc(C4CC4)o3)cc2)cc1C,-10.1% (active)
9,O=c1ccccc(-c2ccc(-c3ccco3)cc2)c1O,26.3%
10,CC(C)CC1C(=O)N2CCC[C@H]2C2(O)O[C@](NC(=O)C3C=C4c5cccc6[nH]c(Br)c(c56)C[C@H]4N(C)C3)(C(C)C)C(=O)N12 (stereo partly drawn),47.9%
11,C=CC(=O)Nc1cccc(-c2nc(SC)nc(NCCN3CCOCC3)c2C#N)c1,114%
12,CC(C)c1c(C(=O)c2ccccc2)c(-c2ccccc2)c(-c2ccc(F)cc2)n1CC[C@@H](O)C[C@@H](O)CC(=O)O,55.3%
13,O=S(=O)(Nc1ccc(NS(=O)(=O)c2ccccc2)c(Cl)c1)c1ccccc1,114%
14,O=C(N=Nc1c(O)[nH]c2ccccc12)c1cc(-c2ccccc2)on1,122%
15,O=C1NC(=S)NC(=O)C1CC(=O)n1c(-c2ccccc2)nc2ccccc21,111%
16,Cn1c(O)c(N=NC(=O)c2cc(-c3ccccc3)on2)c2ccccc21,130%
17,CN1CCN(Cc2ccc(NC(=O)c3cncc(C#Cc4cncn5ccnc45)c3)cc2C(F)(F)F)CC1,32.3%

# System: DU-145 prostate
# Experiment: as above
# Conditions: 10 µM unless noted
row,Structure (SMILES),growth
1,c1csc(C2=NN3C(C2)c2ccccc2OC3c2ccncc2)c1 (stereo not drawn),97%
2,CC1=CC(C)(C)Nc2ccc(Cc3ccc4c(c3)C(C)=CC(C)(C)N4)cc21,98.1%
3,CCCCn1c(-c2ccc(C(=O)O/N=C(\N)c3ccc4ccccc4c3)cc2)nc(-c2ccccc2)c1-c1ccccc1,65.3%
4,O=C(Nc1ccc(Cl)cc1)c1cc2cc(F)ccc2cc1O,26.7%
5,Cn1cc(-c2nonc2-c2cn(C)c3ccc(F)cc23)c2cc(F)ccc21,81.1%
6,CCN(CC)S(=O)(=O)c1ccc(OC)c(NC(=O)c2[nH]c(C)c3c2CCCCC3=O)c1,72.8%
7,COc1cccc(-c2nc3sccn3c2-c2ccnc(NCCCNS(=O)(=O)c3cccc(F)c3)c2)c1,31.9%
8,COc1cc(/C=C/c2cc(/C=C/c3ccc(O)c(OC)c3)n(-c3c(C)cccc3C)c(=O)n2)ccc1O,12.7%
9,COc1cccc(-c2nc(SCC(=O)Nc3ccc(C(=O)/C=C/c4ccc(OC)c(OC)c4)cc3)[nH]c(=O)c2C#N)c1,89.4%
10,Cc1cc(C)c2nc3nc(C)cc(C)c3c(N)c2c1,15.5%
11,FC(F)(F)c1ccc(-c2cn3nc(-c4c[nH]c5ccc(Br)cc45)sc3n2)cc1,107%
12,CC(=O)O[C@H]1[C@@H]2OC(=O)C(CSc3ccccc3)[C@@H]2C[C@H]2O[C@]2(C)CC/C=C(\C)CCC[C@@H]1C (stereo partly drawn),1.69% (active)
13,Cc1cc(C)nc(SC2=C(Nc3ccc(O)cc3)C(=O)N(Cc3ccccc3)C2=O)n1,96.8% [40 µM]
14,CCOc1nc(-c2ccccc2)cc2c(O)c(C(=O)O)[nH]c(=O)c12,101%
15,COc1ccc(Nc2nc(SC)nc(-c3cccc([N+](=O)[O-])c3)c2C#N)cc1,80.6%
16,CN(C)[C@@H]1C(=O)C(C(=O)NCc2nc3[nH]cnc(=S)c3[nH]2)=C(O)[C@@]2(O)C(=O)C3=C(O)c4c(O)cccc4[C@@](C)(O)[C@H]3C[C@@H]12,42.6%
17,CCOC(=O)c1sc2nc(-c3cccc(O)c3)nc(N3CCOCC3)c2c1C,38.9%
18,O=C1/C(=C/c2ccccc2)SC(=S)N1CCc1ccc(O)cc1,90.1%
19,OCC(O)c1nc2ccc3[nH]ncc3c2c2c1CCCC2 (stereo not drawn),11.7%

row,Structure (SMILES),growth
1,CC[C@@H]1O[C@H](O[C@@H](c2cnc[nH]2)[C@H](NC(=O)c2nc([C@H](CC(N)=O)NC[C@@H](N)C(N)=O)nc(N)c2C)C(=O)N[C@H](C)[C@H](O)[C@H](C)C(=O)N[C@@H](C(=O)NCCc2nc(-c3nc(C(=O)NCCCCN=C(N)N)cs3)cs2)[C@@H](C)O)[C@H](O[C@@H]2O[C@H](CO)[C@H](O)[C@H](OC(N)=O)[C@@H]2O)[C@H](C)[C@@H]1C,49.4%
2,COc1cc2c(cc1-c1c(C)noc1C)ncc1nc(C3CCC(F)(F)CC3)n([C@H](C)COC(F)F)c12,71.4%
3,O=C1c2c(O)cc(O)cc2-c2c(-c3ccc(O)cc3)oc3cc(O)cc1c23,40.9%
4,CCN1CCN(c2nc(NCCNc3ccnc4cc(Cl)ccc34)c3ccccc3n2)CC1,33.9%
5,O=S(=O)(Nc1ccc(Br)c(Cl)c1)c1ccc(-c2cnc(C3CC3)o2)cc1,9.63% (active)
6,Cc1nn(-c2cc(=O)[nH]c3ccc(Cl)cc23)c(N)c1C#N,114%
7,Clc1ccc2c(NCCCCNc3nc(N4CCOCC4)nc4ccccc34)ccnc2c1,38.4%
8,CCOc1nc(-c2ccccc2)cc2c(O)c(C(=O)N/N=C/c3ccc(O)cc3O)[nH]c(=O)c12,23.4%
9,O=C(O)c1ccc(NC(=O)c2ccc(-c3cccc([N+](=O)[O-])c3)o2)cc1,105%
10,Cc1ccc(NS(=O)(=O)c2ccc(-c3cnc(C4CC4)o3)cc2)cc1C,14.4%
11,O=c1ccccc(-c2ccc(-c3ccco3)cc2)c1O,19.7%
12,CC(C)CC1C(=O)N2CCC[C@H]2C2(O)O[C@](NC(=O)C3C=C4c5cccc6[nH]c(Br)c(c56)C[C@H]4N(C)C3)(C(C)C)C(=O)N12 (stereo partly drawn),83.6%
13,C=CC(=O)Nc1cccc(-c2nc(SC)nc(NCCN3CCOCC3)c2C#N)c1,94.7%
14,CC(C)c1c(C(=O)c2ccccc2)c(-c2ccccc2)c(-c2ccc(F)cc2)n1CC[C@@H](O)C[C@@H](O)CC(=O)O,105%
15,O=S(=O)(Nc1ccc(NS(=O)(=O)c2ccccc2)c(Cl)c1)c1ccccc1,109%
16,O=C(N=Nc1c(O)[nH]c2ccccc12)c1cc(-c2ccccc2)on1,113%
17,O=C1NC(=S)NC(=O)C1CC(=O)n1c(-c2ccccc2)nc2ccccc21,113%
18,Cn1c(O)c(N=NC(=O)c2cc(-c3ccccc3)on2)c2ccccc21,107%
19,CN1CCN(Cc2ccc(NC(=O)c3cncc(C#Cc4cncn5ccnc45)c3)cc2C(F)(F)F)CC1,86.2%
